From PubChem BioAssay AID1159580 (chemical genetic matrix, 2015)
Hit rate of the full screen: of about 5,500 compounds, about 2,000 (36%) were called active. About 18% were inconclusive and are not listed. No stated cut-off is given here; in the data, active means normalized growth mostly below about 0.91 (no sharp cut-off); inconclusive means no clear call, values can overlap the other calls; inactive means mostly above about 0.92. This is one part of the list.

Experiment: chemical genetic growth profiling, strain panel (AID 1159580);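 further: tested at 20 µM; growth read once vehicle control cultures reached saturation at 30 °C; 1 = growth at the plate median or of vehicle wells; lower values mean less growth of the strain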
Details: S. cerevisiae deletion strains, growth OD

Measured: normalized growth

c1ccc2c(c1)OCC(C1=NCCN1)O2 (stereo unspecified)
inactive: locus YAL013W, strain DEP1, active compounds read low 1.02 | locus YAL040C, strain CLN3, active compounds read low 1 | locus YCL061C, strain MRC1 (second series), active compounds read low 1 | locus YDR363W, strain ESC2, active compounds read low 1.03 | locus YER002W, strain NOP16, active compounds read low 0.987 | locus YGR078C, strain PAC10, active compounds read low 1.01 | locus YGR229C, strain SMI1, active compounds read low 1.02 | locus YJR075W, strain HOC1, active compounds read low 1 | locus YMR263W, strain SAP30, active compounds read low 1.02 | locus YMR307W, strain GAS1, active compounds read low 0.996 | locus YNL175C, strain NOP13, active compounds read low 1.02 | locus YNL197C, strain WHI3, active compounds read low 1.01 | locus YNL224C, strain SQS1, active compounds read low 1.01 | locus YOR083W, strain WHI5 (second series), active compounds read low 0.996 | locus YPL055C, strain LGE1, active compounds read low 1.01

O=C(NCc1ccco1)c1csc(C2COc3ccccc3O2)n1 (stereo unspecified)
active: locus YDR052C, strain DBF4, active compounds read low 0.909 | locus YDR054C, strain cdc34, active compounds read low 0.875 | locus YFR019W, strain FAB1, active compounds read low 0.711 | locus YGR092W, strain DBF2, active compounds read low 0.154 | locus YHR030C, strain SLT2, active compounds read low 0.623 | locus YJR066W, strain TOR1 (second series), active compounds read low 0.343 | locus YLR113W, strain HOG1, active compounds read low 0.811 | locus YNL307C, strain MCK1 (second series), active compounds read low 0.585 | locus YOL136C, strain PFK27, active compounds read low 0.66 | locus YOR061W, strain CKA2, active compounds read low 0.586 | locus YPL256C, strain CLN2, active compounds read low 0.754
inactive: locus YAR019C, strain CDC15, active compounds read low 0.916 | locus YBL105C, strain PKC1, active compounds read low 0.917 | locus YBR135W, strain CKS1, active compounds read low 0.918 | locus YBR136W, strain MEC1, active compounds read low 0.925 | locus YBR160W, strain CDC28, active compounds read low 0.914 | locus YDL017W, strain CDC7, active compounds read low 0.925 | locus YDL028C, strain MPS1, active compounds read low 0.919 | locus YDL101C, strain DUN1, active compounds read low 0.964 | locus YDL108W, strain KIN28, active compounds read low 0.937 | locus YDL132W, strain cdc53, active compounds read low 0.897 | locus YDL214C, strain PRR2, active compounds read low 0.854 | locus YDR226W, strain ADK1, active compounds read low 0.923 | locus YDR477W, strain SNF1, active compounds read low 0.773 | locus YER123W, strain YCK3, active compounds read low 0.663 | locus YER133W, strain GLC7, active compounds read low 0.902 | locus YFL009W, strain cdc4, active compounds read low 0.913 | locus YFL029C, strain CAK1, active compounds read low 0.915 | locus YFR003C, strain YPI1, active compounds read low 0.931 | locus YFR028C, strain CDC14, active compounds read low 0.936 | locus YGR040W, strain KSS1, active compounds read low 0.868 | locus YGR052W, strain FMP48, active compounds read low 0.802 | locus YHR079C, strain IRE1, active compounds read low 0.712 | locus YHR082C, strain KSP1, active compounds read low 0.896 | locus YHR205W, strain SCH9, active compounds read low 0.894 | locus YIL147C, strain SLN1, active compounds read low 0.922 | locus YJL095W, strain BCK1, active compounds read low 0.689 | locus YJL128C, strain PBS2, active compounds read low 0.98 | locus YJL157C, strain FAR1, active compounds read low 0.797 | locus YJR016C, strain ILV3, active compounds read low 0.904 | locus YJR066W, strain TOR1, active compounds read low 0.745 | locus YKL048C, strain ELM1, active compounds read low 0.906 | locus YKL067W, strain YNK1, active compounds read low 0.841 | locus YKL101W, strain HSL1, active compounds read low 0.873 | locus YKL193C, strain SDS22, active compounds read low 0.932 | locus YKL203C, strain TOR2, active compounds read low 0.851 | locus YLR133W, strain CKI1, active compounds read low 0.845 | locus YLR403W, strain SFP1, active compounds read low 0.839 | locus YML070W, strain DAK1, active compounds read low 0.689 | locus YMR001C, strain CDC5, active compounds read low 0.919 | locus YMR205C, strain PFK2 (second series), active compounds read low 0.893 | locus YMR277W, strain FCP1, active compounds read low 0.915 | locus YNL006W, strain LST8, active compounds read low 0.926 | locus YNL020C, strain ARK1, active compounds read low 0.843 | locus YNL161W, strain CBK1, active compounds read low 0.921 | locus YNL183C, strain NPR1, active compounds read low 0.737 | locus YNL207W, strain RIO2, active compounds read low 0.915 | locus YNL222W, strain SSU72, active compounds read low 0.917 | locus YOL078W, strain AVO1, active compounds read low 0.928 | locus YOR119C, strain RIO1, active compounds read low 0.894 | locus YOR231W, strain MKK1, active compounds read low 0.746 | locus YOR329C, strain SCD5, active compounds read low 0.909 | locus YPL031C, strain PHO85, active compounds read low 0.85 | locus YPL153C, strain RAD53, active compounds read low 0.773 | locus YPL204W, strain HRR25, active compounds read low 0.796 | locus YPL209C, strain IPL1, active compounds read low 0.923 | locus YPR025C, strain CCL1, active compounds read low 0.916 | locus YPR106W, strain ISR1, active compounds read low 0.956 | locus YPR111W, strain DBF20, active compounds read low 0.947 | strain NNK1, active compounds read low 0.944 | strain TSCII, active compounds read low 0.92
